Laboratory results as given in PubChem BioAssay AID771 (SRMLSC, 2007).
Out of some 3,300 compounds screened, about 55 (2%) were called active.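 The calls were made as follows: active = growth inhibition above 90%, meaning viable cell count by imaging cut by more than 90% versus vehicle controls; inactive = growth inhibition below 90%.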 The full list was thinned out, with actives kept by preference.

Assay: HT29 colon tumor cell growth inhibition, primary screen, imaging, high content imaging, 48 h, CellTiter-Glo (AID 771);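 as to condensed nuclei: condensed means Hoechst nuclear area under control median minus 1.5 SD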
Settings: HCS imaging cell count, at 10 µM, stronger effect = higher value; for condensed nuclei: measured here: percent cells with condensed nuclei
[1] = measured here: ATP CellTiter-Glo viability inhibition

SMILES	growth inhibition	condensed nuclei [%]	growth inhibition [1] [%]
O=C(Nc1ccncc1)c1c(O)c2ccccc2n(Cc2ccccc2)c1=O	-29.4% (inactive)	1.56	-27.2
CC[C@@H](CO)NC(=O)[C@@H]1C=C2c3cccc4c3c(cn4C)C[C@H]2N(C)C1	12.4% (inactive)	0.97	–
c1ccc2c(c1)[nH]c1cnccc12	-8.76% (inactive)	2.05	–
COCCOC(=O)c1c(N)n(Cc2ccco2)c2nc3ccccc3nc12	-45.9% (inactive)	3.74	-19.7
Cc1ccc(C)c(C2(O)CC(C)N(C)CC2C)c1 (stereo not given)	-0.27% (inactive)	2.34	1.07
CCOc1ccc(-n2c(O)c(C=NCCN3CCNCC3)c(=O)[nH]c2=O)cc1	46.2% (inactive)	2.45	-8.84
CC1(c2ccccc2)NCCN2C(=O)CSC21 (stereo not given)	-10.3% (inactive)	1.47	-1.15
CCOC(=O)[C@@]1(C#N)[C@@H]2C=CC(C(N)=O)=CN2[C@@H](C(N)=O)[C@@H]1c1cccc(Cl)c1	1.36% (inactive)	1.63	-5.1
Nc1c(C(=O)NCc2ccco2)c2nc3ccccc3nc2n1Cc1ccc(F)cc1	34.1% (inactive)	1.57	32.2
COc1ccccc1-n1c(O)c(C=NCCCn2ccnc2)c(=O)[nH]c1=O	-20.9% (inactive)	3.63	8.58
CN1C[C@H](CNC(=O)OCc2ccccc2)C[C@@H]2c3cccc4c3c(cn4C)C[C@H]21	93.2% (active)	18.1	–
Cc1c2ccncc2c(C)c2c1[nH]c1ccccc12	97% (active)	22.4	–
Nc1c(C(=O)NCc2ccco2)c2nc3ccccc3nc2n1CCN1CCCCC1	96.7% (active)	15.6	86.4
CC1(C)CC(=O)C(C=NCCN2CCN(C(=O)Cc3ccc(F)cc3)CC2)=C(O)C1	44.1% (inactive)	1.29	0.25
CC(C)[C@@]1(NC(=O)[C@@H]2C[C@@H]3c4cccc5[nH]cc(c45)C[C@H]3N(C)C2)O[C@@]2(O)[C@@H]3CCCN3C(=O)[C@H](Cc3ccccc3)N2C1=O	88.7% (inactive)	10.3	–
